For test [1], the target named is 5'-AMP-activated protein kinase catalytic subunit alpha-2 (Homo sapiens) (UniProt P54646). To be noted: at 1 µM.
In test [2] the target is T1, NUAK family SNF1-like kinase 1 (Homo sapiens) (UniProt O60285).
T1 sequence (whole entry): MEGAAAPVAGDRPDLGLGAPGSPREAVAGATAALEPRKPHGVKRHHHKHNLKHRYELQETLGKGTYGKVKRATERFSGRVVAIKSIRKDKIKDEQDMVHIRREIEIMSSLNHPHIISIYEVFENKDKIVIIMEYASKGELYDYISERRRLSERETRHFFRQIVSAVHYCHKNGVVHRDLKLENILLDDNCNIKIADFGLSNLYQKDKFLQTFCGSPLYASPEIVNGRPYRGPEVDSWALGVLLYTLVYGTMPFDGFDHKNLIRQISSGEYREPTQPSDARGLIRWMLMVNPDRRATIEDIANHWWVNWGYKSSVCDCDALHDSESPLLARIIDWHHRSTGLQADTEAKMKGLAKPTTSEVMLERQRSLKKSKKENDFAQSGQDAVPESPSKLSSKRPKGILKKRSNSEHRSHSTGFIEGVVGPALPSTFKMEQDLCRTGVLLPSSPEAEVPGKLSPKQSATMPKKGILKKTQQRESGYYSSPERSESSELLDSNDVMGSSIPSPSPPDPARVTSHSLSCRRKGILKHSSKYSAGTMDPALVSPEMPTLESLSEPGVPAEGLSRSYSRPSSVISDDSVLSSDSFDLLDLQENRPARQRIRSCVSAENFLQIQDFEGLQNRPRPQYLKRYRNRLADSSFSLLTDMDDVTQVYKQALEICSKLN
To be noted: at 0.1 µM.

Test [3] addresses T1, NUAK family SNF1-like kinase 1 (Homo sapiens). To be noted: at 1 µM.
Test [4] addresses T2, Serine/threonine-protein kinase BRSK1 (Homo sapiens) (UniProt Q8TDC3).
T2 sequence (whole entry): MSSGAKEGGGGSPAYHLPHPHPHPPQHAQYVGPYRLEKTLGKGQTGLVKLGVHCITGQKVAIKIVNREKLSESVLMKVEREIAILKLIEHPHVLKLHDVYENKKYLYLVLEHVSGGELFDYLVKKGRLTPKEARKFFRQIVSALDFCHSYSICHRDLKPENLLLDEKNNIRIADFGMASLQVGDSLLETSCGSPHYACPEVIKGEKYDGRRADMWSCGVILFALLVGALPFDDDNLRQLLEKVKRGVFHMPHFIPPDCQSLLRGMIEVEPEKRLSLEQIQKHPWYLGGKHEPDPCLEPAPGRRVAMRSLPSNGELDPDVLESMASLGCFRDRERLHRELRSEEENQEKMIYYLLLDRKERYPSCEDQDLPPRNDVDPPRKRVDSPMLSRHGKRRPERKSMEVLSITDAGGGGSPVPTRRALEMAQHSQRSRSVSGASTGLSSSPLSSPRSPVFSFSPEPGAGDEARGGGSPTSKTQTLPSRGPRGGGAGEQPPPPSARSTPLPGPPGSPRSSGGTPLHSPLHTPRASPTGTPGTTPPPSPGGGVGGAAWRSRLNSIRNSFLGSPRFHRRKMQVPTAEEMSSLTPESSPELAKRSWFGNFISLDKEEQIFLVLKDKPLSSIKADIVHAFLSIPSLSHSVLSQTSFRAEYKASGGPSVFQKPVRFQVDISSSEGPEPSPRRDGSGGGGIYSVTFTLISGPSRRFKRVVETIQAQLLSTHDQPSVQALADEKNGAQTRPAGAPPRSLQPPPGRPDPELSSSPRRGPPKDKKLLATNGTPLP
To be noted: at 0.1 µM.

Test [5] has as its target T2, Serine/threonine-protein kinase BRSK1 (Homo sapiens). To be noted: at 1 µM.
Test [6] concerns the target T3, Serine/threonine-protein kinase BRSK2 (Homo sapiens) (UniProt Q8IWQ3).
T3 sequence (whole entry): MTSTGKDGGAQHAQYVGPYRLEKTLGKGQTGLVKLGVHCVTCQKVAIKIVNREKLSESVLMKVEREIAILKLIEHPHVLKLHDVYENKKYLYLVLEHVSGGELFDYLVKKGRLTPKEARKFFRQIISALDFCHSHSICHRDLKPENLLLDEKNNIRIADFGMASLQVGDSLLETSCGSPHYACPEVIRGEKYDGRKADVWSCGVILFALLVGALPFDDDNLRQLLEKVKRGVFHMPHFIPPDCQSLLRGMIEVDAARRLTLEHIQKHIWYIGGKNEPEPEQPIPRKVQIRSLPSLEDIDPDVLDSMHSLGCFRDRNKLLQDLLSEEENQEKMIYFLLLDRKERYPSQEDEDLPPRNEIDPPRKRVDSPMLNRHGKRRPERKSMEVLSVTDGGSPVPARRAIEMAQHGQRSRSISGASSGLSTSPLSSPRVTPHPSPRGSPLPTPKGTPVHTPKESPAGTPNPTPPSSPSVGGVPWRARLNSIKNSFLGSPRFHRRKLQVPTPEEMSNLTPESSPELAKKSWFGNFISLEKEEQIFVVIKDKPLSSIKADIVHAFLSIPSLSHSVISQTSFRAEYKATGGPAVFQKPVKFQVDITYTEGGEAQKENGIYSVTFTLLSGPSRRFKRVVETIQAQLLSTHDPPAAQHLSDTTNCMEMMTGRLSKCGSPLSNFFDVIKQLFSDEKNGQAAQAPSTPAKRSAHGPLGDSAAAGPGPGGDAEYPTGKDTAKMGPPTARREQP
To be noted: at 0.1 µM.

Test [7] concerns the target T3, Serine/threonine-protein kinase BRSK2 (Homo sapiens). To be noted: at 1 µM.
In test [8] the target is Calcium/calmodulin-dependent protein kinase type 1D (Homo sapiens) (UniProt Q8IU85). To be noted: at 0.1 µM.
Sequence of Calcium/calmodulin-dependent protein kinase type 1D (Homo sapiens) (Q8IU85 whole entry, looked up): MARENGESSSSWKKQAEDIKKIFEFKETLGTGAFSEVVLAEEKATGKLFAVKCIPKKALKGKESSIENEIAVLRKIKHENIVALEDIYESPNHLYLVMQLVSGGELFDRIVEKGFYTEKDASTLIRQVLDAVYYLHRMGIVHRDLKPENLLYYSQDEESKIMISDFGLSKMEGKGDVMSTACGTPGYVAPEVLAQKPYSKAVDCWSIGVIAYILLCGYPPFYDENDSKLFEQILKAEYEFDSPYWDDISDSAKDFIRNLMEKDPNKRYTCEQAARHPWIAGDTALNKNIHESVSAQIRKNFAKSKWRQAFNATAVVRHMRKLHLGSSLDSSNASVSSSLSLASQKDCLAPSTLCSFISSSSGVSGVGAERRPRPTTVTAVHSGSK
The target is the same in test [9]. To be noted: at 1 µM.
Test [10] deals with Calcium/calmodulin-dependent protein kinase type II subunit alpha (Homo sapiens) (UniProt Q9UQM7). To be noted: at 0.1 µM.
Sequence of Calcium/calmodulin-dependent protein kinase type II subunit alpha (Homo sapiens) (Q9UQM7 whole entry): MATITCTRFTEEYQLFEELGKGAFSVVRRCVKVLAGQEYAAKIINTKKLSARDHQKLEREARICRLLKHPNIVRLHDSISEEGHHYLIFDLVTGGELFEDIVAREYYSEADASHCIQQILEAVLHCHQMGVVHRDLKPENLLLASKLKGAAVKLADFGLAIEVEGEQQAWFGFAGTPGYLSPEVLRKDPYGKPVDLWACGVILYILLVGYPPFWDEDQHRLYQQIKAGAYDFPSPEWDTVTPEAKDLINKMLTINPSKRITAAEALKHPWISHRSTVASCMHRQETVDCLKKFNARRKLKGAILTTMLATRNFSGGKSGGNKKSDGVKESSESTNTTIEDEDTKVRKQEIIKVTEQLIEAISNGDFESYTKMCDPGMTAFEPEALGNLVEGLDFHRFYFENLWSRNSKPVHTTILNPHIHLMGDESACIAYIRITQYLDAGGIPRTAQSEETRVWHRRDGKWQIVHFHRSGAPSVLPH
Test [11] shares this target. To be noted: at 1 µM.
Test [12] has as its target Calcium/calmodulin-dependent protein kinase type II subunit delta (Homo sapiens) (UniProt Q13557). To be noted: at 0.1 µM.
For test [13] the target is unchanged. To be noted: at 1 µM.
Test [14] has as its target T4, Calcium/calmodulin-dependent protein kinase type IV (Homo sapiens) (UniProt Q16566).
T4 sequence (whole entry): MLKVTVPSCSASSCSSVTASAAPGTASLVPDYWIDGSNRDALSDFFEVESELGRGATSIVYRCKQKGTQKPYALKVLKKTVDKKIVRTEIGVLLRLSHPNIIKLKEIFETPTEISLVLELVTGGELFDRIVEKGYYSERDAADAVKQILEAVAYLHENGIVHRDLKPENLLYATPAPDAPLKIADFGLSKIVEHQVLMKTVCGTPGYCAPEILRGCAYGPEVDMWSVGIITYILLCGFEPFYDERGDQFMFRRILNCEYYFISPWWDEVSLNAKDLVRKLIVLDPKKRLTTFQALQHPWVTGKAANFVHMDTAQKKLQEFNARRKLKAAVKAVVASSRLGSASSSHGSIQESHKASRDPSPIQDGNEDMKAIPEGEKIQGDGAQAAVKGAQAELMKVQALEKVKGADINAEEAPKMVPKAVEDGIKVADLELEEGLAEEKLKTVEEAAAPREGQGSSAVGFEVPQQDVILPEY
To be noted: at 0.1 µM.

The target of test [15] is T4, Calcium/calmodulin-dependent protein kinase type IV (Homo sapiens). To be noted: at 1 µM.
The target in test [16] is T5, Serine/threonine-protein kinase Chk1 (Homo sapiens) (UniProt O14757).
T5 sequence (whole entry): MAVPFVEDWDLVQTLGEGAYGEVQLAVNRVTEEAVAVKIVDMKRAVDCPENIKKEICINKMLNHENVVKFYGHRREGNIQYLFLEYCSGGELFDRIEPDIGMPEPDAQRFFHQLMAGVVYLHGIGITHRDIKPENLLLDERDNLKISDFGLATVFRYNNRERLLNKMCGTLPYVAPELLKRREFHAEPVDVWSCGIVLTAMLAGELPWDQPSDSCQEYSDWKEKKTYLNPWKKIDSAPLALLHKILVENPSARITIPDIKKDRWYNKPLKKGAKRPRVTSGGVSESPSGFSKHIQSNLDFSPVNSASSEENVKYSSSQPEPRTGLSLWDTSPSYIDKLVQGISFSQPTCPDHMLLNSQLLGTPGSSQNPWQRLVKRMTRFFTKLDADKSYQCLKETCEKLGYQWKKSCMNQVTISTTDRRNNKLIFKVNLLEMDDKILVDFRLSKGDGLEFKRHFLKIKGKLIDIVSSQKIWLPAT
To be noted: at 0.1 µM.

The target of test [17] is T5, Serine/threonine-protein kinase Chk1 (Homo sapiens). To be noted: at 1 µM.
The target in test [18] is Serine/threonine-protein kinase Chk2 (Homo sapiens) (UniProt O96017). To be noted: at 0.1 µM.
Sequence of Serine/threonine-protein kinase Chk2 (Homo sapiens) (O96017 whole entry): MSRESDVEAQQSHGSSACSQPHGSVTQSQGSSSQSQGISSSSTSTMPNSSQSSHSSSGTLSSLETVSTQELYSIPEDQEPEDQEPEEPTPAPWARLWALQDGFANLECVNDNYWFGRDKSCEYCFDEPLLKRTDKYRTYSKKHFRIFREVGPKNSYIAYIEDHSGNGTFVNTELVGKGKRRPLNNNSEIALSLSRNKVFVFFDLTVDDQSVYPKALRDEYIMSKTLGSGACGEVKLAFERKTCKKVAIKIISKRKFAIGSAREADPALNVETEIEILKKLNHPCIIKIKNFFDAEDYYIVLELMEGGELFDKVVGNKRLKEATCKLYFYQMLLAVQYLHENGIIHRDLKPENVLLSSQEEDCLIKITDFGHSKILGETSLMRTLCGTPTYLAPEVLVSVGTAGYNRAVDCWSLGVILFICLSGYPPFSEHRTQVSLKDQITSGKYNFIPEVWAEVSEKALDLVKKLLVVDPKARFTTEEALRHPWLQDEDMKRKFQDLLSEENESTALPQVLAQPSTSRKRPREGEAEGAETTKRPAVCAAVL
Test [19] has the same target. To be noted: at 1 µM.
Test [20] concerns the target Death-associated protein kinase 1 (Homo sapiens) (UniProt P53355). To be noted: at 0.1 µM.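 Further: reported figure is the mean inhibition of DAPK1.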

In ChEMBL document CHEMBL1961873, “Compounds: GSK PKIS; Assays: Nanosyn kinase panel” (2012) one finds inhibition data, which are given here for three molecules.

Sequence of Death-associated protein kinase 1 (Homo sapiens) (P53355 whole entry, looked up): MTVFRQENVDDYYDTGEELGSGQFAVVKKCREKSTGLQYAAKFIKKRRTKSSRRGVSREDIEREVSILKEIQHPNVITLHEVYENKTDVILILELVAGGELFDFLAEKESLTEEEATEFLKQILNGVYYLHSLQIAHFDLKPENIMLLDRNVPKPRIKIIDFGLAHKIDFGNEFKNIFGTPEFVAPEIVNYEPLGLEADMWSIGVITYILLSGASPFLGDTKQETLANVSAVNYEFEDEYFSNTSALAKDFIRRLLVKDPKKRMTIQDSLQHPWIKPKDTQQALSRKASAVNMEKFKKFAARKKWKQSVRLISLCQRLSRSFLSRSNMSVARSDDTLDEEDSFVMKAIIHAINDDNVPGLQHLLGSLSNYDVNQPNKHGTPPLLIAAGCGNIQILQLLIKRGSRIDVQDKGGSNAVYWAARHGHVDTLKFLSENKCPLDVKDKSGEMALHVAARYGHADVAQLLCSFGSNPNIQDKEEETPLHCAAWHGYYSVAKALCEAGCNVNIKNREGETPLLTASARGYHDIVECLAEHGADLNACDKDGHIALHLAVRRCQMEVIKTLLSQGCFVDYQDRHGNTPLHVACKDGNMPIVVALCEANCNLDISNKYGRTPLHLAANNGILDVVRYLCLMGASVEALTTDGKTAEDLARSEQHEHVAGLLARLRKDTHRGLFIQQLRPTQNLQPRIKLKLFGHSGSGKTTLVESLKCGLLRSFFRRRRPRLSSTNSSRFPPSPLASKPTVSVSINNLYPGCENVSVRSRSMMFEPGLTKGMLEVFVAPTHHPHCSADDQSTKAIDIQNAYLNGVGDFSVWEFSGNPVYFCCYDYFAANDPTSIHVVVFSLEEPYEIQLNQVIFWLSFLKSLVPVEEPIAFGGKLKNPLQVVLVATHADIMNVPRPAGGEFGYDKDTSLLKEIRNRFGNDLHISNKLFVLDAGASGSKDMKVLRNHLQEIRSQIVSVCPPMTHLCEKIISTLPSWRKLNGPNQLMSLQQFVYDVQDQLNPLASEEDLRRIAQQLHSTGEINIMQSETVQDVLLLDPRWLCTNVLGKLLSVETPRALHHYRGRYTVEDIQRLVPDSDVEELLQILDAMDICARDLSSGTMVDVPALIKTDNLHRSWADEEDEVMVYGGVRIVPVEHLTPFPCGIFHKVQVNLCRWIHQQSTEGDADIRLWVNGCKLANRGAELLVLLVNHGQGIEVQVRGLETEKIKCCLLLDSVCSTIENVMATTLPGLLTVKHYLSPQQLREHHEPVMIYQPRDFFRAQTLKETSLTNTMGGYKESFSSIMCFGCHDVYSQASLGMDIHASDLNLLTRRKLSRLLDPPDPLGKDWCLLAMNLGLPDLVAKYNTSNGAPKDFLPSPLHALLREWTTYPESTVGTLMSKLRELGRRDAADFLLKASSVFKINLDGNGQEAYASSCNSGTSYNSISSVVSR
Sequence of 5'-AMP-activated protein kinase catalytic subunit alpha-2 (Homo sapiens) (P54646 whole entry, looked up): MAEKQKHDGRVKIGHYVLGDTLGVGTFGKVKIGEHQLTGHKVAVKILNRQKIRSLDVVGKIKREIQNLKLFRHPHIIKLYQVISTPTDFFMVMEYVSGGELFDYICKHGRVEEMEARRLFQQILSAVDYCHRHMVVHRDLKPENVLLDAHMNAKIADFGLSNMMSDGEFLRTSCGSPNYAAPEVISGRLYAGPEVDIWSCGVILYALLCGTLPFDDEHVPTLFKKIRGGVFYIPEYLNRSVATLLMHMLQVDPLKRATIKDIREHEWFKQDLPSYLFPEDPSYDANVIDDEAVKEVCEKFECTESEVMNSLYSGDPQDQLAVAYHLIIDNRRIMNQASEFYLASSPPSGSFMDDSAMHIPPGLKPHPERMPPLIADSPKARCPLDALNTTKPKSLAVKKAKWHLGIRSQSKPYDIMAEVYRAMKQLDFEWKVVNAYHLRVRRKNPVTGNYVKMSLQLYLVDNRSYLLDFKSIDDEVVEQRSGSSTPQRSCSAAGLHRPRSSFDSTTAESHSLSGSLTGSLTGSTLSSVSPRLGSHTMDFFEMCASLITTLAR
Sequence of Calcium/calmodulin-dependent protein kinase type II subunit delta (Homo sapiens) (Q13557 whole entry): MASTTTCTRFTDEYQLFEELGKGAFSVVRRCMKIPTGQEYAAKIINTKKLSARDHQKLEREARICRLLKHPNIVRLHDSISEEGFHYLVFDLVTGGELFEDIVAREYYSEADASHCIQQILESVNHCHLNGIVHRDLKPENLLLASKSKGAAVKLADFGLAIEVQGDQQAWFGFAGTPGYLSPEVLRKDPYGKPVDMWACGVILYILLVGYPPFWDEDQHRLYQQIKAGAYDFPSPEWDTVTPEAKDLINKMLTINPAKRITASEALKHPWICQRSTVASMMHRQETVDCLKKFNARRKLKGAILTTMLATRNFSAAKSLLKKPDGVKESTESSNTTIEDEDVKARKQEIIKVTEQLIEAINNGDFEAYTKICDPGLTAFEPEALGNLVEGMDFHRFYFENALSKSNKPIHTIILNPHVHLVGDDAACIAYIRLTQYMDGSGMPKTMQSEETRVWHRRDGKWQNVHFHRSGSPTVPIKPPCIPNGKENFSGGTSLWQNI

A word on the inhibition: it is the drop in the measured response relative to a control, in per cent. Consider `Fc1cccc(COc2ccc(Nc3ncnc4cc(-c5ccc[nH]5)sc34)cc2Cl)c1`, for which the inhibition in test [1] worked out at 3.27%; in [2], 2.43%; in [3] it was 6.42%; in test [4], 0.67%; in test [5], 1.16%; in test [6], 0.79%. Moreover, the inhibition came out at 4.01% in test [7]; 1.56% in test [8]; 1.16% in test [9]; 0.3% in test [10]; 0.84% in [11]; 1.12% in test [12]. Besides, the inhibition was 2.72% in [13]; 1.44% in test [14]; 1.44% in test [15]; -0.13% in test [16]; 3.63% in test [17]; 0.71% in test [18]. For the same molecule, the inhibition is 3.96% in test [19] and -1.32% in test [20].

In the case of `CC1=C(C(=O)Nc2ccc3[nH]ncc3c2)C(c2ccc(F)cc2)NC(=O)N1` (stereo not given), the inhibition in [1] was 5.96%; in test [2], 4.1%; in test [3], 11.3%; in test [4], 1.49%; in test [5], 8.31%; in [6], 1.99%. The inhibition in test [7] was 15.5%; in test [8], 0.49%; in [9], -0.14%; in [10], -0.47%; in [11], 0.1%; in test [12], 1.48%. The inhibition is 1.35% in test [13]; 0.3% in [14]; -0.21% in test [15]; 0.87% in test [16]; 4.3% in test [17]; 1.2% in test [18]. Also, the results for the inhibition in test [19] and in test [20] were 2.29% and 1.6%, respectively.

With `COc1cc2ncn(-c3cc(OCc4ccccc4C(F)(F)F)c(C(N)=O)s3)c2cc1OC`, the inhibition in [1] amounted to 6.24%; in test [2] it was 21.7%; in test [3] it was 65.5%; in test [4], 6.7%; in test [5], 41.1%; in test [6], 14.8%. Also, the inhibition was 52.4% in test [7]; -0.86% in test [8]; -1.9% in [9]; 2.39% in test [10]; -0.1% in test [11]; 3.23% in test [12]. Further, the inhibition in test [13] was 7.03%; in test [14] it was -2.38%; in test [15] it was -1.47%; in test [16], 2.54%; in test [17], 3.46%; in test [18], 3.3%. The values for the inhibition in [19] and in test [20] were 5.56% and 4.32%, respectively.
